Only some compounds are listed: those with a hit (about 2.8% of all), similar ones and a draw of the others.
IP6K1 inh – blocks human inositol hexakisphosphate kinase 1; Q92551; IP6K1 kinase, ADP-Glo luminescence, 2 h; stronger effect = lower value; activity change, % (series mostly up to about 58 µM); 140,000 compounds, 0.81% hits; in the data active means activity change below about -25%; further: on the % scale 0 is the no-effect control and ±100 the full control effect
Target sequence (Q92551 whole entry, looked up): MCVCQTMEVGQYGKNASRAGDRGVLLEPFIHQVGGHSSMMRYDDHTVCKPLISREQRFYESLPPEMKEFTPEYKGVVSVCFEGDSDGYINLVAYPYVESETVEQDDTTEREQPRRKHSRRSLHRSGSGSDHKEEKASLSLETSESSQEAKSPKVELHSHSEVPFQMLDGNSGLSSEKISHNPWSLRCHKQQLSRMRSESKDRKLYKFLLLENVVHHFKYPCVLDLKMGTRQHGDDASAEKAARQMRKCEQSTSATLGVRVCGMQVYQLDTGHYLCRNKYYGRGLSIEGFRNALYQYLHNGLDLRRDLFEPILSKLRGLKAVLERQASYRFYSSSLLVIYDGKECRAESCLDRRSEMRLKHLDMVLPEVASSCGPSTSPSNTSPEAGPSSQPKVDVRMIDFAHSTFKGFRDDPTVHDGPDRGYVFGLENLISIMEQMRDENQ
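ADP-Glo luminescence measures ADP made by human IP6K1 during a 2 h RT reaction with ATP/IP6 (mix at 1.3 mM/130 uM); top library doses 57.5 and 19.1 uM final.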
SNCA viab count – cell viability loss counter-screen | HEK-293-SNCA-luc viability, GF-AFC fluorescence, 24 h | Potency, µM (doses to about 57.1 µM), without a hit: at the top dose activity change, negative = cytotoxicity, hits mostly cytotoxic | 150,000 compounds, 0.12% hits | AID 1671193;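 further: potency means the concentration at half of the fitted maximal effect; 0% = DMSO-treated cells and -100% = medium-only wells without cells; nearly all actives have a fitted effect of over 30% in size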
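Cytotoxicity counterscreen: after 24 h compound treatment of genome-edited SNCA-luciferase HEK-293 cells, live-cell protease substrate GF-AFC read by fluorescence after 30 min; activity scaled between DMSO (0%) and medium-only (-100%), curves Hill-fitted.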
SNCA expr inh – SNCA gene expression inhibition; HEK-293 SNCA-luciferase knock-in, luminescence, 24 h; Potency, µM (series often up to 57.2 µM), without a hit: top-dose activity change, negative = inhibition, hits mostly inhibitors; 140,000 compounds, 0.17% hits; AID 1671194;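 further: potency means the concentration at half of the fitted maximal effect; plate controls were DMSO cells for no effect and cell-free wells for full effect; nearly all actives have a fitted effect of over 45% in size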
KDM5B inhibitor – inhibitors of human KDM5B histone demethylase; Potency, µM (doses to about 57.7 µM), most hits filed as inhibitors; AID 1347165; 220,000 compounds, 2.6% hits; KDM5B demethylase, FDH-coupled NADH fluorescence (FDH is formaldehyde dehydrogenase); Q9UGL1; further: potency means the concentration at half of the fitted maximal effect; 0% is about no effect; nearly all actives have a fitted effect of over 70% in size
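qHTS format, multiple compound concentrations. Buffer 50 mM HEPES pH 7.5/0.01% Tween-20; 200 nM KDM5BΔAP final; 10 min compound preincubation; substrate-mix levels 12.5 µM peptide, 25 µM α-KG, 0.25 mM NAD⁺; 30 min RT; ΔRFU.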
IP6K1 inh cnf – confirmation of human IP6K1 inhibitors; shares compounds with IP6K1 inh; recombinant IP6K1 kinase, ADP-Glo luminescence, 2 h; Potency, µM (highest dose often 49 µM), for inactives: top-dose activity change, negative = inhibition, most hits filed as inhibitors; 1,200 compounds, 13% hits; AID 1645852; further: potency means the concentration at half of the fitted maximal effect; on the % scale 0 is the no-effect control and ±100 the full control effect; nearly all actives have a fitted effect of over 65% in size
Numbers without * were called inactive; ! = not active in a repeat; [ ] = dose if it differs, or a comment. Unless noted, the call rests on the fitted dose curve; in most records, active means well fitted curve in the direction sought with a large enough effect; inconclusive means small, poorly fitted or top-dose-only effect, or another doubt; inactive means no such curve, though single readings can be large; an effect the other way counts as inactive or inconclusive.

Results for O=C(Nc1cccc2cccnc12)NC12CC3CC(CC(C3)C1)C2 ?
KDM5B inhibitor: inactive

Results for CCCc1nnc([C@H]2CCN(Cc3ncc[nH]3)C2)o1 ?
IP6K1 inh: 1; SNCA viab count: 2%[87.6 µM]; SNCA expr inh: 19%[87.6 µM]; KDM5B inhibitor: inconclusive

Results for CC(C)(C)Cn1c(N)nc2ccc(-c3[nH]c(C(C)(C)C)nc3-c3ccc(F)cc3)nc21 ?
IP6K1 inh: -25*; SNCA viab count: inconclusive; SNCA expr inh: 27µM*; IP6K1 inh cnf: 6%

Results for O=S(=O)(c1ccc(-c2cnc(C3CC3)o2)cc1)N1CCN(c2ccc(F)cc2)CC1 ?
IP6K1 inh: 8; SNCA viab count: -6%; SNCA expr inh: -17%; KDM5B inhibitor: inactive

What do the screens show for `CCCCCCn1c(SCc2ccc(F)cc2)nc2c1c(=O)[nH]c(=O)n2C`?
KDM5B inhibitor: inactive

How did Cc1ccccc1[C@@H]1CN(C(=O)CCC(=O)NC2CCCC2)C[C@H]1C(=O)O do in these assays?
IP6K1 inh: -35*; SNCA viab count: -5%; SNCA expr inh: -15%; KDM5B inhibitor: inactive; IP6K1 inh cnf: 13%

How did COc1ccc(-c2nc3ncccc3[nH]2)cc1 do in these assays?
IP6K1 inh: -27*!; SNCA viab count: -17%[87.6 µM]; SNCA expr inh: -26%[87.6 µM]; KDM5B inhibitor: 32µM*!; IP6K1 inh cnf: inconclusive

Results for CC(C(=O)NCc1ccccc1)n1ccc2cc(S(=O)(=O)N3CCCC3)ccc21 (stereo not drawn) ?
IP6K1 inh: -27*; SNCA viab count: -16%; SNCA expr inh: 9%; KDM5B inhibitor: inconclusive; IP6K1 inh cnf: -16%

What do the screens show for `O=C(Nc1ccc(N2CCC(N3CCCCC3)CC2)c(C(=O)O)c1)c1ccccc1`?
IP6K1 inh: -37*; SNCA viab count: 4%; SNCA expr inh: 15%; KDM5B inhibitor: inconclusive; IP6K1 inh cnf: inconclusive

How did COc1ccc(C(=O)NC2(C(F)(F)F)NC(=O)N(c3ccccc3F)C2=O)cc1 (stereo not drawn) do in these assays?
KDM5B inhibitor: inactive

How did COc1cccc(-c2c(C(=O)NCc3ccccn3)nc3sccn23)c1 do in these assays?
IP6K1 inh: 0; SNCA viab count: -3%; SNCA expr inh: -27%

How did NC(=O)Cc1c[nH]c2ncc(-c3cccc(F)c3)cc12 do in these assays?
IP6K1 inh: -35*; SNCA viab count: 1%[87.6 µM]; SNCA expr inh: 0%[87.6 µM]; KDM5B inhibitor: 32µM*; IP6K1 inh cnf: inconclusive

How did CCOc1cccn2c(=O)c(-c3cc(C)n(-c4ccc(Cl)cc4)n3)c(C)nc12 do in these assays?
IP6K1 inh: 3; SNCA viab count: -4%; SNCA expr inh: -16%; KDM5B inhibitor: inconclusive

How did Cc1ccc(C)c(N2CCN(S(=O)(=O)c3csc(C(N)=O)c3)CC2)c1 do in these assays?
IP6K1 inh: -30*; SNCA viab count: -5%; SNCA expr inh: -24%; KDM5B inhibitor: inactive; IP6K1 inh cnf: inconclusive

How did CN1CCN(c2cc(=O)c3ccnc(N4CCOCC4)c3o2)CC1 do in these assays?
IP6K1 inh: -16; SNCA viab count: 5%[87.6 µM]; SNCA expr inh: 10%[87.6 µM]; KDM5B inhibitor: inactive

What do the screens show for `COc1cccc(CNc2ncc(-c3ccc(Br)cc3)n2C)c1`?
IP6K1 inh: -35*; SNCA viab count: -8%; SNCA expr inh: 29%; KDM5B inhibitor: inconclusive; IP6K1 inh cnf: inconclusive

What do the screens show for `CN1CCC[C@@H]1c1cccnc1`?
IP6K1 inh: -31*; SNCA viab count: 43%[23.9 µM]; SNCA expr inh: 27%[25.6 µM]; IP6K1 inh cnf: -8%

What do the screens show for `CCCNC(=O)CNC(=O)CCc1ncc(-c2ccc(C)cc2)o1`?
KDM5B inhibitor: inactive

Results for COc1ccc(C(=O)Nc2noc3ccccc23)cc1 ?
IP6K1 inh: -58*; SNCA viab count: -3%; SNCA expr inh: inconclusive; KDM5B inhibitor: inactive; IP6K1 inh cnf: 7.3µM*

How did Cc1ccc(-c2nc(S(=O)(=O)c3ccc(Cl)cc3)c(N3CCCCC3)o2)cc1 do in these assays?
IP6K1 inh: -34*; SNCA viab count: 21%; SNCA expr inh: 1%; KDM5B inhibitor: inconclusive; IP6K1 inh cnf: inconclusive

How did C[C@@H]1COC(Nc2ccc3ncnc(Nc4ccc(OCc5nccs5)c(Cl)c4)c3c2)=N1 do in these assays?
IP6K1 inh: -34*; SNCA viab count: inconclusive; SNCA expr inh: -17%; IP6K1 inh cnf: inconclusive

Results for CC(C)c1noc([C@@H]2C[C@@H](O)CN2Cc2ccc(N(C)C)cc2)n1 ?
IP6K1 inh: -6; SNCA viab count: 5%[87.6 µM]; SNCA expr inh: -2%[87.6 µM]; KDM5B inhibitor: inactive

How did O=C1OC2(c3ccccc31)c1cc(Br)c(O)c(Br)c1Oc1c2cc(Br)c(O)c1Br do in these assays?
IP6K1 inh: -69*; SNCA viab count: -12%[23.9 µM]; SNCA expr inh: -43%[25.6 µM]; IP6K1 inh cnf: 3.3µM*

What do the screens show for `Cc1ccccc1/C=C/c1ccc2ccccc2n1`?
KDM5B inhibitor: inactive

Results for COc1ccc(CNC(=O)c2cc3c(-c4ccccc4F)nn(C)c3s2)cc1 ?
IP6K1 inh: -36*; SNCA viab count: -21%; SNCA expr inh: -10%; KDM5B inhibitor: inconclusive; IP6K1 inh cnf: inconclusive

How did COc1ccc(NC(=O)N2CCc3c(nc4cc(-c5ccccc5)[nH]n4c3=O)C2)c(OC)c1 do in these assays?
IP6K1 inh: 22; SNCA viab count: -6%; SNCA expr inh: -23%; KDM5B inhibitor: inconclusive

Results for O=C(O)c1ccc(Nc2ncc3c(n2)-c2ccc(Cl)cc2C(c2c(F)cccc2F)=NC3)cc1 ?
IP6K1 inh: -49*; SNCA viab count: -15%; SNCA expr inh: 119%; IP6K1 inh cnf: 10µM*

Results for CC(C)(C)c1nc(C(=O)NCCc2ccc(Cl)cc2)n2ccccc12 ?
IP6K1 inh: -5; SNCA viab count: 0%; SNCA expr inh: -5%; KDM5B inhibitor: inconclusive

Results for Cc1ccc(-c2csc(=Nc3ccc(F)cc3)n2Cc2ccc3c(c2)OCO3)cc1C ?
IP6K1 inh: -36*; SNCA viab count: 26%; SNCA expr inh: 80%; KDM5B inhibitor: inconclusive; IP6K1 inh cnf: -5%

How did COc1ccc(CN(C)Cc2ccoc2)cc1OCC(O)CN1CCCCC1 (stereo not drawn) do in these assays?
IP6K1 inh: -38*; SNCA viab count: -27%; SNCA expr inh: -8%; KDM5B inhibitor: inactive; IP6K1 inh cnf: -11%

Results for CC(C)c1ccc2oc(-c3ccc(Cl)c(NC(=O)c4cccnc4)c3)nc2c1 ?
KDM5B inhibitor: inactive

Screening results: PubChem, National Center for Advancing Translational Sciences (NCATS)
